Potency and affinity values are given separately. Results filed as inconclusive are left out. Calls of active or inactive are those of the source.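 Rule for the calls: active = signal loss with fitted half-maximal concentration at or below twice the top valid tested dose in every test run; inconclusive = runs disagree, flat 30 to 70% signal loss, or poor fit; inactive = all runs flat, opposite direction, or potency beyond limit.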
Assay: general mammalian cell viability loss – inhibitor set, cherry-pick, set 2, cytotoxicity control for miR-122 modulator project, dose response (AID 720697);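 note: 0% = median of neutral control wells and -100% = MG132 positive control wells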
Details: HEK293T viability, CellTiter-Glo luminescence, 48 h; series mostly up to 26 µM; activity change, negative = cytotoxicity: at the top concentration

| Compound | activity change, negative = cytotoxicity |
| --- | --- |
| Cc1cccc(NC(=O)Nc2ccc3c(c2)C(=O)N(C)[C@@H]2CC[C@@H](CC(=O)NCc4ccccc4Cl)O[C@H]2CO3)c1 | 92.1% (inactive) |
| C/C=C/c1ccc([C@@H]2[C@H](CO)N[C@H]2CN(CC)C(=O)CN2CCOCC2)cc1 | 47% (inactive) |
| CO[C@@H]1CN(C)C(=O)c2ccc(NS(=O)(=O)c3ccc(C)cc3)cc2OC[C@@H](C)N(C(=O)NC(C)C)C[C@H]1C | -15.2% (inactive) |
| O=C(Nc1ccccc1F)N1[C@H](CO)[C@@H]2c3ccccc3NC[C@@H]21 | 6.09% [at 23.5 µM] (inactive) |
